The whole screen tested about 48,000 compounds, of which about 13,000 (27%) showed an effect of 50% or more. The list shows a part of the results.
These molecules were tested on Wolbachia pipientis (assay: Anti-Wolbachia Cell-Based Screen). Conditions: 5 µM.
Type: functional
Parameters: scale not given: in the data most compounds retested in dose-response had high values

| SMILES | Percent Effect [%] |
| --- | --- |
| Cc1ccc(N2CC[C@@H]3[C@@H](CO[C@H]3CNC(=O)c3ccco3)C2)nn1 | 1.851 |
| CN1CC2(CCN(C(=O)CCCOCc3ccccc3)C2)OC1=O (stereo not given) | 107.9 |
| CC(=O)N1CCc2ccc(NC(=O)c3cn(C)nn3)cc2C1 | 105.1 |
| CSc1nc2cc(C)n(CC(N)=O)c2c(=O)n1CC(C)C | 0.2317 |
| CC(Cn1cccn1)NCc1csc(-c2ccccc2F)n1 (stereo not given) | 0.9927 |
| CN(C)C(=O)c1ccc(N2CCC3(CCC(=O)N(CCO)C3)CC2)nc1 | -10.7 |
| Cc1cc(CN2CCN(C(C)c3nc(C(C)C)no3)CC2)no1 (stereo not given) | 1.416 |
| CC(C(=O)N(C)C)N1CCc2onc(-c3cccc(F)c3)c2C1 (stereo not given) | -12.34 |
| COc1ccc(CN(Cc2c[nH]cn2)CC2CCCO2)c(OC)c1.O=C(O)CC(O)(CC(=O)O)C(=O)O (stereo not given) | 99.96 |
| CCOCC1COCCC12CCN(C(=O)CS(C)(=O)=O)CC2 (stereo not given) | -11.35 |
| CCCc1n[nH]c(C2CN(CCCOc3ccccc3)CCO2)n1 (stereo not given) | -4.502 |
| CCn1cnnc1CNC(=O)N1CCOC(c2ccc(Cl)cc2)C1 (stereo not given) | -28.88 |
| CN(C)CCn1c(=O)n(C)c(=O)c2ccccc21.Cl | 110 |
| COc1cccc2c1OCC(NCCCOc1cccnc1)C2 (stereo not given) | 86.98 |
| CC(C)c1ccc(C(=O)N2CCOCC2CC(=O)c2ccco2)cn1 (stereo not given) | 178.1 |
| NC(=O)COc1cccc(C(=O)N2CCCC(n3cccn3)C2)c1 (stereo not given) | -6.954 |
| CCC[C@H]1CN(C(=O)c2cc(-c3cccs3)n(C)n2)C[C@@H]1N | 106.1 |
| CC(C)C(C#N)N1CCN(Cc2nccn2CC(F)(F)F)CC1 (stereo not given) | -1.445 |
| CNc1cc2c(nn1)CCN(C(=O)c1ccc(-n3nccc3C)cc1)C2 | -6.131 |
| O=C1CCCN1Cc1nc(-c2ccsc2)no1 | -0.6709 |
| CO[C@H]1CN(C(=O)c2ccc3c(c2)OCO3)[C@@H]2COC[C@H]12 | -7.485 |
| Cc1cnc(CNC(=O)[C@@]23CCO[C@@H]2CCNC3)cn1.O=C(O)C(F)(F)F | 84.34 |
| Cc1cnn(CC2CN(Cc3nnc(C4CC4)n3C)CCO2)c1 (stereo not given) | 99.89 |
| O=C(Nc1nc(-c2ccccc2)ns1)N1CCN(C(=O)C2CC2)CC1 | -11.4 |
| CC(=O)N1CCC2(CCN(CC3CCOC3)C2)CC1 (stereo not given) | 104 |

| SMILES | Percent Effect [%] |
| --- | --- |
| CC1c2ncc(CN3CCN(C)CC3)n2CCN1CC1CC1.O=C(O)C(F)(F)F.O=C(O)C(F)(F)F.O=C(O)C(F)(F)F (stereo not given) | -5.269 |
| Cc1noc(C)c1CNC(=O)N1CCN(CC2CC2)CC1 | -3.03 |
| CCn1cc(CNc2ccc(F)c(N3CCCS3(=O)=O)c2)cn1 | -13 |
| Cc1cc(-c2ccccc2)nc(C2CCCN2S(C)(=O)=O)n1 (stereo not given) | 91.07 |
| Cc1ccc(C)c(CSc2nnc(C(N)Cc3ccccc3)o2)c1.Cl (stereo not given) | 112.4 |
| CC(C)NC(=O)[C@@H]1C[C@@H](N)CN1C(=O)CCSCc1ccc(F)cc1 | -8.578 |
| N#Cc1c(Cl)nsc1NCCCN1C(=O)COc2ccccc21 | -8.12 |
| CCc1nnc2n1CCN(Cc1csc(-c3ccc(C)o3)n1)C2 | -1.199 |
| CC(C)(CNc1ccc2ccc(F)cc2n1)NS(C)(=O)=O | -16.93 |
| CN(C)CCO[C@@H]1CC[C@H]2[C@H]1OCCN2C(=O)c1ccnnc1.O=C(O)C(F)(F)F | 98 |
| Cc1cnccc1N1CCN(c2nccc(CCC(F)(F)F)n2)CC1 | 13.49 |
| COCC1c2nnn(CC3CC3)c2CCN1C(=O)N1CCCC1 (stereo not given) | -0.306 |
| N#CCCN(Cc1cccnc1)C(=O)c1ccc(-n2cnnn2)cc1 | 12.89 |
| COc1ccnc(N2CCN(C(=O)c3cscn3)CC2)n1 | 2.321 |
| O=C(NCc1ccccc1Cn1ccnc1)N1CCSCC1 | -1.657 |
| Cn1nnc2c(sc3nc(N4CCOCC4)c4c(c32)CCC4)c1=O | 117 |
| Cc1cc(-c2cnc(NC3CCCCC3)nc2-c2ccco2)on1 | 96.71 |
| CCOc1ccc2nc(CN3CCC(CNC(C)=O)C3)ccc2c1 (stereo not given) | 0.9569 |
| CS(=O)(=O)N1CCCC1c1cccc(Cc2ccccc2F)n1 (stereo not given) | 107.7 |
| O=C(c1ccc2c(c1)OCCCO2)N1CCCCC1C1OCCO1 (stereo not given) | -8.172 |
| CCN(CC)c1ccc(NC(=O)N2CCc3sccc3C2)cn1 | -4.731 |
| CCc1nccn1C1CCCN(C(=O)c2ccc3c(c2)nnn3C)C1 (stereo not given) | 93.39 |
| CC(C)CCN1C2(CCN(C(=O)CN(C)C)C2)c2ccccc2S1(=O)=O.O=C(O)C(F)(F)F (stereo not given) | 95.71 |
| Cc1noc(C)c1C(=O)NCCc1cccs1 | -0.0309 |
| Cc1ccc(C(C)NC(=O)CNCCn2cccn2)cc1C (stereo not given) | 67.97 |

| SMILES | Percent Effect [%] |
| --- | --- |
| Cc1ccc(C(C(=O)O)N2CCCN(Cc3ccccn3)CC2)c(F)c1 (stereo not given) | -1.838 |
| CCc1n[nH]c(C2CN(CCc3ccncc3)CCO2)n1 (stereo not given) | 1.737 |
| Cc1cc(NC(C)C(=O)N2CCN(c3ncccn3)CC2)ccc1F (stereo not given) | -7.766 |
| COCCc1noc(CN2CCC3(CCCO3)CCC2=O)n1 (stereo not given) | -3.143 |
| CCN(CC)S(=O)(=O)NC(=O)c1cc(C)n(-c2ccccc2)n1 | 6.675 |
| CN(C)CCOCc1nnc2n1CCN(Cc1ccco1)CC2.O=C(O)C(F)(F)F.O=C(O)C(F)(F)F | 99.11 |
| O=C(CN1CCCS1(=O)=O)NCCOc1ccc2c(c1)CCC2 | -4.434 |
| C[C@@H]1CN(CC(C)(C)N2CCCCC2)CC[C@@]1(O)C1CC1 | 22.77 |
| Cc1ccccc1OC1CCN(C(=O)c2c[nH]c(=O)[nH]c2=O)CC1 | 25.29 |
| O=C1NC(=O)c2c3c(nc(O)c21)CCCC3 | 98.35 |
| COC(=O)c1cccn1C1CCN(Cc2cccnc2)CC1 | 126.9 |
| CNc1cccc(C2CCCN(C(=O)c3cscn3)C2)n1 (stereo not given) | 98.56 |
| N#Cc1cccnc1Nc1ccc(N2CCC(C(N)=O)CC2)cc1 | -22.12 |
| CNC(=O)CS(=O)(=O)Cc1cc(Cl)c2c(c1)OCCCO2 | 7.566 |
| CCc1cnc(N2C[C@H]3C[C@H](C(=O)NC)[C@@H](C2)O3)nc1 | 2.577 |
| Cc1cnc(C)c(N2CCN(Cc3ccc(-c4cc[nH]n4)o3)CC2)n1 | 2.715 |
| CNC(=O)c1ccc(CNCc2ccc(SC)c(OC)c2)cc1 | -3.705 |
| CCN1CCN(c2ncc(-c3cc(C)no3)c(-c3ccoc3C)n2)CC1 | -0.7712 |
| Fc1cccc(C(NCc2ncc[nH]2)c2ccccn2)c1 (stereo not given) | -5.246 |
| CN(Cc1ccncc1)C(=O)NCc1nnc2n1CCCCC2 | 124.1 |
| CCS(=O)(=O)N1C[C@@H]2CN(Cc3ccco3)CCO[C@@H]2C1.O=C(O)C(F)(F)F | -13.85 |
| CNC(=O)CN1CCOCC2(CCCN(Cc3ccsc3)C2)C1.O=C(O)C(F)(F)F.O=C(O)C(F)(F)F (stereo not given) | 99.42 |
| c1ccc(-c2noc(CN3CCc4c(ncn4C4CC4)C3)n2)nc1 | -14.25 |
| CNC(=O)CCc1cc(C)nc(C2CCCN2)c1 (stereo not given) | -6.068 |
| Cc1ccc(CN(C)C(=O)CN2CCOC(Cn3cccn3)C2)o1 (stereo not given) | 114.2 |

| SMILES | Percent Effect [%] |
| --- | --- |
| O=C(C1CCC1)N1CCCn2nc(CNc3ncccn3)cc2C1 | 131.9 |
| CCCOc1ccc(CN)c(OC(F)F)c1 | 2.024 |
| Cc1cnccc1CN1Cc2ccccc2O[C@]2(CC[C@H](CO)CC2)C1 | 131.4 |
| Cc1nn(C)c2c(N3CCN(C(=O)NC4CCCCC4)CC3)ncnc12 | 8.343 |
| Cc1ccc(CN2C[C@H](OCC3CCOCC3)[C@H]3COC[C@H]32)o1.O=C(O)C(F)(F)F | 113.3 |
| CCCN1CCC(N2CCN(c3cccc(C)n3)CC2)CC1 | 3.962 |
| Cc1ccn(-c2ccccc2NCc2cccnc2C)n1 | -1.379 |
| CCOc1cccc(COC(=O)c2cc(Cl)ccn2)n1 | -4.3 |
| O=c1cc(N2CCOCC2)cnn1CCc1ccc(F)cc1 | -9.338 |
| CCNC(=O)NCc1ccccc1NS(=O)(=O)c1ccccc1 | 26.47 |
| CCC(C)CNc1ccc2oc(COC)nc2c1 (stereo not given) | -9.605 |
| COc1ccc(CN2CCC(c3cc(O)nc(C)n3)C2)c(F)c1 (stereo not given) | 113.4 |
| CCOC(=O)C1(CCOC)CCCN(Cc2nccn2CC)C1 (stereo not given) | -2.653 |
| CN1CCC(N[C@@H]2CO[C@H](CNC(=O)C3CCCC3)[C@H]2O)CC1 | -10.26 |
| Cc1ccc(N2CCCC(N(C)Cc3c(C)noc3C)C2)nn1 (stereo not given) | -3.849 |
| CN(C)c1ccc(CCCNC(=O)NCC(O)c2ccsc2)cc1 (stereo not given) | 3.16 |
| CC(C)(C)CN1CCCC2(CCN(C(=O)c3cn[nH]c3)C2)C1 (stereo not given) | -0.3441 |
| Cn1ccnc1Sc1ncc(C(=O)N2CCCCC2)cc1Cl | 1.099 |
| CC(C)NC(=O)COc1nc(C(C)C)no1 | -19.75 |
| CCNc1cc2c(nn1)CCN(C(=O)c1cc3ccccc3[nH]c1=O)C2 | -5.583 |
| O=C(CCc1cc2n(n1)CCCN(C(=O)c1cccnc1)C2)NC1CC1 | -4.751 |
| CCNC(=O)C(C)Oc1ccc(N(C)S(C)(=O)=O)cc1 (stereo not given) | 35.45 |
| CN(Cc1n[nH]c2c1CCC2)C(=O)c1cccc(CCC(C)(C)O)c1 | 10.18 |
| Cc1cc(C(=O)N2CCCC(c3ccc(C(=O)O)cc3)C2)c(C)o1 (stereo not given) | 108.3 |
| Cc1ccc(N2C(=O)N[C@@H]3CCN(C(=O)C4CCCC4)[C@@H]3C2=O)cc1 | -4.286 |

From ChEMBL document CHEMBL3988442, “University of Dundee, Small-Polar-MMV Screening Library” (2021)
